Experimental data as given in PubChem BioAssay.
Calls of active or inactive are those of the source.

Assays:
[1] = tested on: Human papillomavirus type 1a protein E7 (residues 44-93); assay: small molecules binding HPV E7 44-93 – biochemical, small-molecule microarray, residues 44-93, 635 nm fluorescence, primary screen (AID 1108); settings: fluorescence 635 nm, higher = more signal;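 also: E7 fragment applied at 1 µg/mL in TBST for 1 h at 4 C; score combines spot fluorescence with its signal to noise ratio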
[2] = hepatitis C replication reporter changes, two-sided – Huh7 cells, luciferase reporter, HCV replication inhibitor project, primary screen (AID 1109); settings: Huh7 HCV replicon luciferase reporter, 48 h; higher = more signal;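 also: huh7 hepatoma cells harbouring a luciferase neomycin HCV replicon reporter; luciferase luminescence as measure of HCV replicon replication; test concentration not given here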
[3] = target: Left-right determination factor 2 (Homo sapiens) (UniProt O00292); assay: small molecules binding LEFTY2 protein – biochemical, small-molecule microarray, 635 nm fluorescence scan, primary screen (AID 1110); settings: higher = more signal
Sequence of Left-right determination factor 2 (Homo sapiens) (O00292 whole entry, looked up): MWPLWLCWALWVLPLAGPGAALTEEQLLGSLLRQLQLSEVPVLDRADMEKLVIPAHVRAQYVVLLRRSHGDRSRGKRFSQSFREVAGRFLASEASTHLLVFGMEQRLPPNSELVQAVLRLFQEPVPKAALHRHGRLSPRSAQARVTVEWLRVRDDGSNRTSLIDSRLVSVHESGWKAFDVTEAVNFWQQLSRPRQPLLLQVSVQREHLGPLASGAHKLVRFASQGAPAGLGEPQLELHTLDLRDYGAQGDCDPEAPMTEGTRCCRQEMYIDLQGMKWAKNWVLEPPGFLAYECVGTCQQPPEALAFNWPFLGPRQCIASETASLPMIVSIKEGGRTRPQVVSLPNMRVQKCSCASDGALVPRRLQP

[4] = target: Calmodulin-1 (Homo sapiens) (UniProt P0DP23); assay: small molecules binding calmodulin-1 with EGTA – biochemical, small-molecule microarray, Cy5-labelled CALM1, profiling panel (AID 1111); settings: Cy5-CALM1 binding fluorescence, higher = more signal;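 also: labelled calmodulin applied in Tris saline Tween buffer holding calcium plus EGTA and DTT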
[5] = target: Calmodulin-1 (Homo sapiens) (UniProt P0DP23); assay: small molecules binding Ca-loaded calmodulin-1 – biochemical, small-molecule microarray, Cy5-labelled CALM1, plus calcium, artefact control for SMM control-protein annotation, profiling panel (AID 1112); settings: Cy5-CALM1 binding fluorescence, higher = more signal;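 also: score merges spot fluorescence with signal to noise from triplicate slides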
[6] = probe aWnt5a binding to arrayed compounds – biochemical, biotinylated probe, 635/667 nm fluorescence, primary screen (AID 1113); settings: small-molecule microarray, higher = more signal;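 also: score merges 667 nm fluorescence intensity with signal-to-noise per printed feature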
[7] = probe aShh binding to arrayed compounds – biochemical, biotinylated probe, 635/667 nm fluorescence, primary screen (AID 1114); settings: small-molecule microarray, higher = more signal;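 also: probe is biotin-labelled aShh protein from a stem cell growth factor screen; measures binding of labelled protein to compounds printed on the slide; score merges feature fluorescence at 667 nm with signal-to-noise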
[8] = probe aNog binding to arrayed compounds – biochemical, biotinylated probe, 635/667 nm fluorescence, primary screen (AID 1115); settings: small-molecule microarray, higher = more signal;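 also: probe is biotinylated aNog protein used at 0.15 µg/mL for 1 h at 4 C; z-score combines 667 nm fluorescence of each spot with its signal to noise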
[9] = target: Torsin-1A-interacting protein 1 (Homo sapiens) (UniProt Q5JTV8); assay: compound microarray binding of lysate hLAP1 – cell lysate, small-molecule microarray, COS7 lysate, 635/667 nm fluorescence, primary screen (AID 1116); settings: 635 nm fluorescence, higher = more signal
Sequence of Torsin-1A-interacting protein 1 (Homo sapiens) (Q5JTV8 whole entry, looked up): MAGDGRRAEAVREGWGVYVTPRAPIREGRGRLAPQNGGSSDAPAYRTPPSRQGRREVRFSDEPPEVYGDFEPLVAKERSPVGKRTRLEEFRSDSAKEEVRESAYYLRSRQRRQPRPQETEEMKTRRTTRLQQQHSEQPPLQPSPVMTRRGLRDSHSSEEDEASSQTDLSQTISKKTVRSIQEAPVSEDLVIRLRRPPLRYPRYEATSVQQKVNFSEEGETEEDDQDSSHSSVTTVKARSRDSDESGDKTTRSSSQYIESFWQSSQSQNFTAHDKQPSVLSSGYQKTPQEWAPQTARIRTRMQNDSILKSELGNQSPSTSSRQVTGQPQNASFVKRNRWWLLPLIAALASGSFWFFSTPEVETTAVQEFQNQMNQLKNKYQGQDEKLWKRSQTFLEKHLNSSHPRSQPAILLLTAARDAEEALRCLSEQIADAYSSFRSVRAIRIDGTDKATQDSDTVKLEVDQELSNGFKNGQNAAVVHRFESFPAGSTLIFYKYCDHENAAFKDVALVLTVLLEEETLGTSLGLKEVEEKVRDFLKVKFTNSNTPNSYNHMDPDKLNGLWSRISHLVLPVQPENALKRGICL

[10] = target: Alpha-bungarotoxin (Bungarus multicinctus) (UniProt P60615); assay: compounds binding labelled alpha-BTX control protein – biochemical, small-molecule microarray, Alexa647 label, 635/667 nm fluorescence, artefact control for SMM control protein annotation, profiling panel (AID 1117); settings: alpha-BTX-A647 binding fluorescence, higher = more signal
Sequence of Alpha-bungarotoxin (Bungarus multicinctus) (P60615 whole entry, looked up): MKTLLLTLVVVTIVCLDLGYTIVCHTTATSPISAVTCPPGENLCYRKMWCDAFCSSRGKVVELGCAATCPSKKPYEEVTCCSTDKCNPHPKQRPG

Albumin (Bos taurus) = Albumin (Bos taurus) (UniProt P02769); assay: compounds binding labelled BSA control protein – biochemical, small-molecule microarray, Alexa647 label, 635/667 nm fluorescence, artefact control for SMM control protein annotation, profiling panel (AID 1118); settings: BSA-A647 binding, fluorescence 635 nm, higher = more signal;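 also: score merges 667 nm emission intensity and signal-to-noise per printed compound spot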
Sequence of Albumin (Bos taurus) (P02769 whole entry, looked up): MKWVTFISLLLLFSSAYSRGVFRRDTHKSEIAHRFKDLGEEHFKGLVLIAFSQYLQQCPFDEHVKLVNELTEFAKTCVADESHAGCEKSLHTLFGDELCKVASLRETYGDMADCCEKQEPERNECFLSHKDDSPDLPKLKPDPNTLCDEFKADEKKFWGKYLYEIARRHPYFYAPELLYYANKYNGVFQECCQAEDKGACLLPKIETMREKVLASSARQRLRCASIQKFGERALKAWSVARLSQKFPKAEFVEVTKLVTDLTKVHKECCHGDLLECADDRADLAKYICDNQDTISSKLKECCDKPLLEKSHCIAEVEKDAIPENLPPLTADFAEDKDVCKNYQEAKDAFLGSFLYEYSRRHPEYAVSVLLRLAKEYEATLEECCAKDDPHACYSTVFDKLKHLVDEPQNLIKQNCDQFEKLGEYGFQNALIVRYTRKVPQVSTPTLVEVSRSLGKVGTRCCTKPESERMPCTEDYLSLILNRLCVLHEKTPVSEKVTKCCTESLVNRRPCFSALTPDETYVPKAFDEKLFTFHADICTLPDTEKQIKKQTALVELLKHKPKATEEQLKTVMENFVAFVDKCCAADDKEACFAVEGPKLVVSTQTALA

[11] = probe aXIP binding to arrayed compounds – biochemical, NeuroSMM set, 635/667 nm fluorescence, primary screen (AID 1119); settings: small-molecule microarray, higher = more signal, called active from +8 up or from −8 down;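 also: probe is the protein aXip251-270 applied at 1 µg/mL to compound-printed slides; binding of probe to printed compounds measured as 667 nm fluorescence plus signal to noise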
[12] = probe aNOTCH3 binding on compound microarray – biochemical, small-molecule microarray, 635/667 nm fluorescence, primary screen (AID 1120); settings: higher = more signal;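 also: probe is a biotin-tagged antibody raised against NOTCH3 rather than NOTCH3 protein; score merges spot fluorescence near 667 nm with spot signal to noise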
[13] = probe aNOTCH2 binding on compound microarray – biochemical, small-molecule microarray, 635/667 nm fluorescence, primary screen (AID 1121); settings: higher = more signal;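 also: score merges feature fluorescence read at 667 nm with its signal to noise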
[14] = target: Carbonic anhydrase 2 (Homo sapiens) (UniProt P00918); assay: compounds binding carbonic anhydrase 2 – biochemical, small-molecule microarray, Alexa647-labelled CAII, profiling panel (AID 1122); settings: CAII-A647 binding fluorescence, higher = more signal
[15] = COS7 lysate on small-molecule microarray, probe aHis, 635 nm (AID 1123); settings: COS7 cell lysate, fluorescence, higher = more signal;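 also: z-score combines 667nm fluorescence intensity with signal-to-noise per printed compound spot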
[16] = probe aLAP1 signal on lysate-treated microarray – cell lysate, small-molecule microarray, COS7 lysate, primary screen (AID 1124); settings: probe aLAP1, fluorescence, higher = more signal;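 also: lysate comes from COS7 cells expressing LAP1 and is applied at 0.3 µg/mL; score merges spot fluorescence near 667 nm with signal-to-noise over triplicate slides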
Sam68 (KHDRBS1) = assay: compounds binding KHDRBS1 protein – biochemical, small-molecule microarray, 635 nm fluorescence, primary screen (AID 1125); settings: higher = more signal;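 also: score merges 667 nm channel intensity with signal to noise over triplicate slides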
[17] = tested on: Chordin-like protein 2 (CHRDL2); assay: compounds binding chordin-like 2 – biochemical, small-molecule microarray, 635 nm fluorescence, primary screen (AID 1126); settings: fluorescence 635 nm, higher = more signal;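 also: printed compound slides probed with Chrdl2 protein at 4 µg/mL for 1 h at 4 C; score merges 667 nm emission intensity with signal to noise over three replicate slides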
[18] = target: Concanavalin-A (Canavalia ensiformis) (UniProt P02866); assay: compounds binding concanavalin A lectin – biochemical, small-molecule microarray, Alexa647 label, 635 nm, artefact control for SMM control protein annotation, primary screen (AID 1127); settings: ConA-A647 binding fluorescence, higher = more signal;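 also: z combines 667 nm emission intensity with signal-to-noise across three replicate slides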
Sequence of Concanavalin-A (Canavalia ensiformis) (P02866 whole entry, looked up): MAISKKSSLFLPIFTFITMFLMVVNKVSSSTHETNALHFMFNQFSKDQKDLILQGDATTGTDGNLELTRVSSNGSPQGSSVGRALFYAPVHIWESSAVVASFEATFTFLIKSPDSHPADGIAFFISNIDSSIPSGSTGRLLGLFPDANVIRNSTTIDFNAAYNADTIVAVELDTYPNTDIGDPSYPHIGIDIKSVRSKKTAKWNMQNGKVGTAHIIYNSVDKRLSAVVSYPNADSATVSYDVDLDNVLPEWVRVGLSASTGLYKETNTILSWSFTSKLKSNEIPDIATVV

Row | SMILES | composite z-score [1] | z-score [2] | composite z-score [3] | composite z-score [4] | composite z-score [5] | composite z-score [6] | composite z-score [7] | composite z-score [8] | composite z-score [9] | composite z-score [10] | composite z-score (Albumin (Bos taurus)) | composite Z-score [11] | composite z-score [12] | composite z-score [13] | composite z-score [14] | composite z-score [15] | composite z-score [16] | composite z-score (Sam68 (KHDRBS1)) | composite z-score [17] | composite z-score [18]
1 | CCCCC#C[C@@H]1C=C[C@H](OC(C)=O)[C@@H](COC(C)=O)O1 | 0.713 | -2.47 | 0.579 | 0.349 | -0.0635 | -0.118 | -0.221 | -0.285 | 0.339 | 0.217 | 0.678 | 0.299 (inactive) | 0.0758 | -0.0698 | -0.0641 | 0.015 | -0.406 | 0.581 | 0.282 | 0.475
2 | CCOC(=O)CCN1C(=O)[C@H]2[C@H]3[C@H](O)[C@H](O)CC(=NNC(=O)OCc4ccccc4)[C@@H]3CC[C@H]2C1=O | 0.582 | -0.582 | 0.929 | 0.634 | -0.0903 | -0.0819 | -0.0035 | -0.147 | 0.754 | 0.999 | 0.576 | 0.406 (inactive) | -0.0864 | -0.117 | 0.21 | -0.0034 | 0.32 | 1.19 | 0.393 | 1
3 | CC(C)CON=C1C[C@@H](O)[C@@H](O)[C@@H]2[C@@H]3C(=O)N(C4CCCCC4)C(=O)[C@@H]3CC[C@@H]12 | -0.991 | -1.6 | 0.0528 | -0.333 | -0.558 | -0.178 | -0.279 | -0.417 | 0.136 | 0.673 | 0.401 | -0.0662 (inactive) | -0.178 | -0.177 | 0.389 | 1.73 | -0.499 | 0.158 | -0.329 | 1.01
4 | C=CC[C@@H]1C=C[C@H](ON=C(C)CCC(=O)OC[C@H]2O[C@H](c3ccccc3)C=C[C@@H]2Oc2ccc(OC)cc2)[C@@H](CO)O1 | -0.0821 | -1.54 | -0.189 | -0.725 | -0.878 | -0.152 | -0.221 | -0.158 | 0.106 | -0.55 | -0.1 | 0.741 (inactive) | -0.171 | -0.177 | -0.273 | 0.342 | -0.0007 | 0.144 | -0.0018 | -0.152
5 | O=c1n(Cc2cc3c(cc2Cl)OCO3)c(=O)n2n1CC[C@@H]1C(=NOCc3ccccc3)[C@H]3O[C@H]3[C@@H](O)[C@@H]12 | 0.439 | 0.51 | 0.582 | 0.0528 | -0.827 | -0.152 | -0.34 | -0.519 | 0.157 | -0.0536 | 0.0524 | 0.0993 (inactive) | 0.106 | -0.0495 | 0.177 | 0.155 | 0.708 | 0.529 | 0.6 | 0.223
6 | C[C@@H]1C=CCC(=O)OC[C@H]2O[C@@H](C=C[C@@H]2O)[C@H](C)C=CCC(=O)OC1 | -1.9 | -0.362 | 1.59 | -1.35 | -2.47 | -0.359 | -0.0626 | -0.285 | 0.113 | 0.981 | -0.861 | 4.07 (inactive) | 0.0903 | -0.0903 | -0.5 | -1.26 | -0.307 | -0.419 | 1.6 | -1.65
7 | CCOC(=O)C1=NO[C@@]2(C=C(Br)C3(OCCCO3)[C@H]3O[C@H]32)C1 | 0.339 | -0.154 | 1.13 | -2.14 | -2.64 | -0.138 | 0.0952 | -0.452 | -0.143 | 2.04 | -1.04 | 0.44 (inactive) | 0.0962 | -0.14 | 0.486 | 0.336 | -0.145 | -0.268 | 1.52 | 0.313
8 | CC(C)CCN1CCc2nc(COc3ccccc3)c3c(c2C1)CO[C@@H](C)C3 | 0.25 | 0.911 | 0.0637 | 0.683 | 0.0677 | -0.118 | 0.0796 | 0.15 | 0.686 | 0.221 | 0.536 | 0.354 (inactive) | -0.0343 | -0.0797 | 0.319 | 0.965 | 0.378 | 0.0676 | 0.119 | 0.432
9 | COC(=O)[C@@H]1CC[C@H](C)[C@@H](c2ccc(C)cc2)N1C(=O)c1ccc(C=NO[C@@H](C)c2cn([C@H](CO)Cc3ccccc3)nn2)cc1 | 1.3 | -2.25 | 0.785 | -0.0062 | -0.388 | 0.116 | -0.0146 | -0.0554 | 0.641 | 0.51 | 0.597 | -0.222 (inactive) | 0.217 | -0.09 | 0.097 | 1.2 | -0.151 | 1.32 | 0.892 | 0.81
